# Source: PubChem (National Center for Advancing Translational Sciences (NCATS))
# gsp antag: qHTS for Antagonists of gsp, the Etiologic Mutation Responsible for Fibrous Dysplasia/McCune-Albright Syndrome: qHTS | gsp-mutant cells, cAMP HTRF, 30 min | Potency, µM (doses to about 76.9 µM), inactives show top-dose activity change, negative = inhibition, actives largely listed as inhibitors | actives 0.4% (n = 340,000); calls by dose curve; cell line not stated here;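 note: intracellular cAMP measured with PDE inhibitor Ro 20-1724 present during compound exposure; potency is the fitted concentration of half-maximal effect; % is set by controls: 0 for no effect and ±100 for the full control effect; nearly all actives have a fitted effect of over 65% in size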
#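 Measurement of cellular cAMP by homogeneous time-resolved fluorescence following a 30 min compound exposure at 37C. The PDE inhibitor […] was present throughout; the assay buffer was DPBS with 0.05% BSA and 0.005% Tween 20.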
# RXFP1 antag: qHTS Assay for Antagonists of the Relaxin Receptor RXFP1. HEK293-RXFP1, relaxin-stimulated cAMP HTRF, 30 min; active compounds read low. AID 1259400, 2018. activity change, negative = inhibition, % at 57.5 µM. actives 0.59% (n = 350,000);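 active = activity change of -60% or lower, but not beyond a set lower limit; inconclusive = change between -60% and -40%, or beyond the set limit; inactive = change above -40%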; note: % is set by controls: 0 for no effect and ±100 for the full control effect
# Target sequence (Q9HBX9 whole entry, looked up): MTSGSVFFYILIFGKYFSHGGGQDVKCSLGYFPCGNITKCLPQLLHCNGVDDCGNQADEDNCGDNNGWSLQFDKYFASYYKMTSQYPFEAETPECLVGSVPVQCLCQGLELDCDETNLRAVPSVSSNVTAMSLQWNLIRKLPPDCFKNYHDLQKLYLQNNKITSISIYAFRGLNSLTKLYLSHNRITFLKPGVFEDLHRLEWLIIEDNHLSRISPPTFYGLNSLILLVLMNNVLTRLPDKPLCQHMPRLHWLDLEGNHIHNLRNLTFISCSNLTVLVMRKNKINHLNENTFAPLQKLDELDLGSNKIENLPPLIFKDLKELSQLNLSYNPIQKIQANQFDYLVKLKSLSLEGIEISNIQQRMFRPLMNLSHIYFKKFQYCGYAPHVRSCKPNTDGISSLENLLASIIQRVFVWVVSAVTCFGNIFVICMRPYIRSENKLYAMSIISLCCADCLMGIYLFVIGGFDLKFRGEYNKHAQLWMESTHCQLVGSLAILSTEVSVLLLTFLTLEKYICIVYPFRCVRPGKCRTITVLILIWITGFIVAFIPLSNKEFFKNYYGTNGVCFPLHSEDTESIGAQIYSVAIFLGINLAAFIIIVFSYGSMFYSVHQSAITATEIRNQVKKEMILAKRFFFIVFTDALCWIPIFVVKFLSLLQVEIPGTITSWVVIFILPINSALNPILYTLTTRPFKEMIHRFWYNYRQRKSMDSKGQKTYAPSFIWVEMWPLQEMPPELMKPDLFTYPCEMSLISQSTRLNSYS
# Giardia killer: Small Molecules that selectively kill Giardia lamblia: qHTS | Giardia lamblia trophozoite viability | activity change, % at 7.66 µM, hits read low | actives 0.15% (n = 340,000); in the data active = activity change below about -80%; inconclusive = between about -30% and that limit;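 note: parasites exposed to compound for two days anaerobically before the ATP read; % is set by controls: 0 for no effect and ±100 for the full control effect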
#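 Killing of trophozoites was scored by loss of ATP luminescence after a 48 hrs anaerobic exposure to compounds at 37 deg C, using 100 cells per well.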
# gsp ag: qHTS for Agonist of gsp, the Etiologic Mutation Responsible for Fibrous Dysplasia/McCune-Albright Syndrome: qHTS; gsp mutant cells, cAMP HTRF, 30 min; AID 624287, 2012; Potency, µM (series often up to 76.9 µM), for inactives: at the top dose activation (cAMP increase), most hits filed as activators; actives 0.13% (n = 340,000); active = well fitted activation curve with a large enough effect; inconclusive = small, poorly fitted or top-dose-only effect, or another doubt; inactive = no such curve, though single readings can be large or run the other way; cell line not stated here;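 note: phosphodiesterase inhibitor Ro 20-1724 added with compounds to block cAMP breakdown; potency is the fitted concentration of half-maximal effect; nearly all actives have a fitted effect of over 60% in size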
#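 Cells in DMEM/10% FBS with G418 were pretreated with compounds in DMSO plus […] (300 uM stock) for 30 min at 37C. cAMP was measured by HTRF (cAMP-d2 plus anti-cAMP antibody-K) after 30 min at room temperature.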
# RXFP1 ag: qHTS Assay for Agonists of the Relaxin Receptor RXFP1 | Relaxin receptor 1 (Homo sapiens), Q9HBX9 | HEK293T-RXFP1 cAMP TR-FRET, 30 min; response scale: percent of porcine relaxin response, buffer zero | Potency, µM (series often up to 57.5 µM), inactives show at the top dose activation, hits mostly activators | actives 0.3% (n = 370,000) | AID 2676, 2010; active = well fitted activation curve with a large enough effect; inconclusive = small, poorly fitted or top-dose-only effect; note: potency is the fitted concentration of half-maximal effect; % is set by controls: 0 for no effect and ±100 for the full control effect; nearly all actives have a fitted effect of over 60% in size
#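 HEK293T cells stably expressing RXFP1 were pretreated with the PDE4 inhibitor Ro 20174, exposed to compounds for 30 min at 37C, lysed, and cAMP was read by TR-FRET. Data normalized to buffer (basal) and 29 nM porcine relaxin (100%).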
# FBPA coupling cs: qHTS Assay for Inhibitors of Fructose-1,6-bisphosphate Aldolase from Giardia Lamblia: Coupling assay counterscreen; coupling enzyme system counterscreen, AmpLite Red fluorescence; activity change, negative = inhibition, % at 58.2 µM, hits read low; actives 0.67% (n = 290,000); AID 2472, 2010; in the data active = activity change below about -30%; note: % is set by controls: 0 for no effect and ±100 for the full control effect
#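 Coupling enzymes only (glyceraldehyde-3-phosphate) + compound, at 57.5 uM final, 10 min RT; add substrate/coupling/AmpLite Red mix, 20 min RT; fluorescence ex 525/em 598 nm. Actives flag coupling-system interference.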
# An asterisk follows results filed as active; ? = inconclusive; . = not tested or not shown; [ ] = dose if it differs, or a comment. Hits are enriched below; roughly 1.6% of the tested compounds scored in any of these assays.
SMILES,gsp antag,RXFP1 antag,Giardia killer,gsp ag,RXFP1 ag,FBPA coupling cs
CCN(CC)S(=O)(=O)c1cc([N+](=O)[O-])ccc1NNC(=O)Nc1ccccc1OC,-29%,7,-12,-9%,1%,0
COc1ccc(N(CC(C)C)S(=O)(=O)c2nnc(NC(=O)c3cccs3)s2)cc1,.,-4,.,.,0%,.
COc1cc(NC2CCCCC2O)c2nc(-c3ccc(Cl)cc3)ccc2c1 (stereo not given),8%,3,-1,?,5%,-31*
Cc1ccc(-n2c(=O)c3ccc(C(=O)NCc4ccccc4Cl)cc3n(CC(=O)Nc3cccc(F)c3)c2=O)cc1,.,.,.,.,12%,.
N#CC(C#N)=C1NC(N)=C(C#N)C(c2ccccc2)=C1C#N,.,.,.,.,28µM*,11
CC(=C(CCOC(=O)C(C)C)SSC(CCOC(=O)C(C)C)=C(C)N(C=O)Cc1cnc(C)nc1N)N(C=O)Cc1cnc(C)nc1N,.,-10,.,.,.,.
O=C1NCCN1c1ncc([N+](=O)[O-])s1,5%,.,-88*,.,0%,2
O=C(C(Cl)Cl)N1CCN(Cc2ccc3c(c2)OCO3)CC1,-1%,0,7,-11%,4%,0
O=C1/C(=C/Nc2ccc3c(c2)OCO3)CCc2ccccc21,?,.,?,-40%,0%,-40*
Cc1cc(=O)n(CCO)c(O)c1C#N,-3%,-5,4,18%,0%,-46*
N#Cc1nc(NCCO)nc(Nc2ccccc2)n1,.,.,.,.,.,-1
CC(=O)Nc1ccc2c(c1)Cc1cc(N3C(=O)C=CC3=O)ccc1-2,-5%,-61*,-13,-5%,.,.
CCOC(=O)C1CCCN(C2=C(NS(=O)(=O)c3ccc(Br)cc3)C(=O)c3ccccc3C2=O)C1 (stereo not given),?,9,-26,21%,13%,-38*
Cc1ccc(S(=O)(=O)N2CCN(c3nc(-c4ncccn4)nc4ccccc34)CC2)cc1,.,.,7,.,.,.
O=C(CNC(=O)C1CCCCC1)OCC(=O)c1ccc([N+](=O)[O-])cc1,.,.,83,.,.,.
O=C(CCN1C(=O)/C(=C/c2cccs2)SC1=S)Nc1cccc(O)c1,40µM*,?,-23,-39%,-5%,1
CCOC(=O)c1c(NC(=S)N2CCCCC2)sc2c1CCN(C(=O)OCC)C2,?,-16,7,6%[15.4 µM],7%,1
C/C(Cn1cnc([N+](=O)[O-])n1)=N\NC(=O)c1ccccc1,8%,-4,3,-42%,0%,-6
CCOc1cc(CNC(=O)Cn2ncn3c(cc4cc(F)ccc43)c2=O)cc(OCC)c1OCC,.,1,.,.,-1%,.
CCCCn1c(SCC(=O)Nc2ccc(OCC)cc2)nc2ccsc2c1=O,.,-7,.,.,4%,.
OCCn1c(-c2ccc3c(c2)OCO3)csc1=Nc1ccccc1,28µM*,-20,-1,-23%,-1%,3
COc1ccc2[nH]cc(S(=O)(=O)c3ccc(C)c(C)c3)c(=O)c2c1,.,.,.,.,17%,.
O=c1[nH][nH]c2c(N=Cc3ccccc3O)ccc(F)c12,1%,-4,2,-41%[15.4 µM],-4%,-34*
N#C/C(=N\Nc1ccc(Cl)c(Cl)c1)C(=O)C1CC1,25µM*,-36,-14,-24%,2%,18
CC(=O)N1CCOc2ccc(S(=O)(=O)NC[C@H]3O[C@@H](n4ccc(=O)[nH]c4=O)[C@H](O)[C@@H]3O)cc21,12%,.,-10,.,.,.
SMILES,gsp antag,RXFP1 antag,Giardia killer,gsp ag,RXFP1 ag,FBPA coupling cs
CCCCC(=O)N/N=C(C)/C=C/c1ccccc1F,-21%,-5,6,-8%,-2%,2
CCOC(=O)c1cc(=O)c2c(OCC(COc3cccc4oc(C(=O)OCC)cc(=O)c34)OC(=O)[C@@H](N)CCCCN)cccc2o1,.,34,.,.,.,.
CCN(CC)c1ccc(NC(=O)COC(=O)C23CCC(=O)N2c2ccccc2S3)cc1 (stereo not given),?,-22,2,-38%,-2%,-32*
Nc1c(-c2ccccc2)nc(Cl)nc1-c1ccccc1,3%,-4,-5,-3%,6%,2
Oc1c(Cl)cc(Cl)c2c1NCCC2,0%,-19,-1,1%[15.4 µM],0%,-48*
CCN(CC)S(=O)(=O)c1cccc(NC(=O)COC(=O)c2[nH]c(C)c(C(C)=O)c2C)c1,.,1,.,-56%,.,.
Cn1c2ccccc2c2cc(/C=N/NC(=O)c3cc(O)ccc3O)ccc21,-16%,-112*,-7,15%[15.4 µM],3%,-5
Cc1nc2ccc(Cc3ccc4nc(C)[nH]c4c3)cc2[nH]1,-23%,-14,5,-12%,1%,2
Cc1cccc2sc(N(CCCN(C)C)C(=O)CN3C(=O)c4ccccc4C3=O)nc12,7%,-5,-9,28%,0%,2
COc1ccccc1N1CCN(C(=O)CCC(=O)O)CC1,14%,-7,11,16%[15.4 µM],-1%,-4
CC1=CC(=O)C=C(C)C1=NOS(=O)(=O)c1ccccc1,?,-84*,13,-26%,-1%,-87*
Oc1ccc(-c2nc3ccc(Cl)cn3c2Nc2ccc(Cl)cc2)cc1,.,-67*,.,.,7%,.
Cc1ccc2ccc(Cl)cc2n1,.,10,.,.,.,.
CCOC(=O)c1cccc(NC(=O)c2oc3c(c2C)-c2[nH]ncc2CC3)c1,.,8,.,.,-1%,.
COc1ccc(N2C(=O)C(Cl)=C(Oc3cccc(OC)c3)C2=O)cc1,28µM*,-17,5,-3%[15.4 µM],0%,1
Cc1ccccc1-c1cncnc1NCc1cccs1,.,.,.,.,.,14
Cc1cccc(N(C)C(=S)Oc2ccc3ccccc3c2)c1,-9%,-71*,-1,.,2%,0
Cc1ccc2nsnc2c1NC(=O)c1ccc(-c2cc(Cl)ccc2Cl)o1,-5%,-9,-5,29%,0%,-20
